Experimental data taken from PubChem BioAssay (NCATS).
Where “and” joins values, the source holds several entries; their conditions need not be identical. Equal entries are not always repeated. Inconclusive results are not listed. Where a call stands in place of a potency, no number is given. Calls of active or inactive are those of the source. Unless noted, calls follow the shape of the dose curve; as a rule, active = well fitted curve in the direction sought with a large enough effect; inconclusive = small, poorly fitted or top-dose-only effect, or another doubt; inactive = no such curve, though single readings can be large; an effect the other way counts as inactive or inconclusive.

Experiments:
[1] = target: Calcium and integrin-binding protein 1 (Homo sapiens) (UniProt Q99828); assay: Primary qHTS for Identification of Calcium Integrin Binding Protein 1 (CIB1) Competitor (AID 1508620);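 also: GST tagged CIB1 binding a fluorescein labelled alphaIIb integrin peptide tracer; top concentration of the series differs between compounds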
Calcium and integrin-binding protein 1 (Homo sapiens), sequence (Q99828 whole entry, looked up): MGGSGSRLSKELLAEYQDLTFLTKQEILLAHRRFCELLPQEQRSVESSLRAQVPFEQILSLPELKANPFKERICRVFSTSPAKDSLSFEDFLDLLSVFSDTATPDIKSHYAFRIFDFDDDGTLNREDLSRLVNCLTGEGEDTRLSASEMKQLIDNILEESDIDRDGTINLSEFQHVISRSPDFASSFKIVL
Summary of the method: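 Fluorescence polarization competition: CIB1-GST (1 uM final) preincubated with compound 15 min at room temperature, then FITC-labeled alphaIIb peptide (100 nM final) added for another 15 min. Polarization read at Ex 480/Em 540.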

[2] = target: Cytochrome P450 2D6 (Homo sapiens) (UniProt P10635); assay: Cytochrome P450 family 2 subfamily D member 6 (CYP2D6) small molecule antagonists: luciferase biochemical (cell-free) qHTS assay (AID 1645840; active = well fitted curve in the direction sought with a large enough effect in the repeat runs; an effect the other way counts as inactive or inconclusive; also: nearly all actives have a fitted effect of over 55% in size; also: potency is read from the fitted curve at half-maximal effect)
Cytochrome P450 2D6 (Homo sapiens), sequence (P10635 whole entry, looked up): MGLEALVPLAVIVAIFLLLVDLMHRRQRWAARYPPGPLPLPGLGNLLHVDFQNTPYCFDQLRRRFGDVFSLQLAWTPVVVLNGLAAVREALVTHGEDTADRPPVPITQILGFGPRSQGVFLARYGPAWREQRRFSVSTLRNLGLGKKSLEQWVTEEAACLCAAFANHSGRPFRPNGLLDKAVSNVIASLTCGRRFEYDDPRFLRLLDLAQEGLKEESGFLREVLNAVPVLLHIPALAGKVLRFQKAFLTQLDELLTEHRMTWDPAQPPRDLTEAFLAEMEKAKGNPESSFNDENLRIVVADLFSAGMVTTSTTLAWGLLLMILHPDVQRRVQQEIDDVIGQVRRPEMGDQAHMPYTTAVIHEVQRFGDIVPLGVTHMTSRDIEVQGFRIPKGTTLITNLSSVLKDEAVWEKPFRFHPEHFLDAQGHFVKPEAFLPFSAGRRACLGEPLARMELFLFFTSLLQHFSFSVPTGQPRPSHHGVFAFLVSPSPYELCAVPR
Summary of the method: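 P450-Glo CYP2D6 system: proluciferin substrate converted by enzyme to luciferin, read by luminescence proportional to activity. Enzyme-substrate mix with compound 10 min at room temperature, then NADPH regeneration 1 h before detection reagent.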

[3] = target: Cytochrome P450 2C9 (Homo sapiens) (UniProt P11712); assay: Cytochrome P450 family 2 subfamily C member 9 (CYP2C9) small molecule antagonists: luciferase biochemical (cell-free) qHTS assay (AID 1645842; active = well fitted curve in the direction sought with a large enough effect in the repeat runs; an effect the other way counts as inactive or inconclusive; also: nearly all actives have a fitted effect of over 55% in size; also: potency is read from the fitted curve at half-maximal effect)
Cytochrome P450 2C9 (Homo sapiens), sequence (P11712 whole entry, looked up): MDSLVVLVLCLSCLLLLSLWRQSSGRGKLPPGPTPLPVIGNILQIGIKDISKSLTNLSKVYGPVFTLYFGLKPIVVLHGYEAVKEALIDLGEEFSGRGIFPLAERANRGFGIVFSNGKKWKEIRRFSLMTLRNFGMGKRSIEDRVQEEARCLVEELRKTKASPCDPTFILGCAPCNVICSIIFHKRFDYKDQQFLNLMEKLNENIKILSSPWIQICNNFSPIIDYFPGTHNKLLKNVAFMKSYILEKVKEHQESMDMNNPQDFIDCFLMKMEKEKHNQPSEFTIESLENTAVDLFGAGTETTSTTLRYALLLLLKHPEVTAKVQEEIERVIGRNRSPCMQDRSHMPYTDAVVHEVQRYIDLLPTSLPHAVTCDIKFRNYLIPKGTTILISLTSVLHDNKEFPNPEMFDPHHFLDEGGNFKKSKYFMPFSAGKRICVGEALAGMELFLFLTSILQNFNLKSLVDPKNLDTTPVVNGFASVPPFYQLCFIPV
Summary of the method: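 P450-Glo CYP2C9 system: proluciferin substrate with enzyme in mix containing 0.4% BSA, 10 min at room temperature, then NADPH regeneration solution added and incubated 1 h at 37C. Detection reagent stopped reaction; luminescence read after 20 min as RLU.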

[4] = Primary qHTS for inhibitors of nuclear receptor binding SET domain protein 2 (NSD2) in an RCH-ACV wild type WT cells (2C) (AID 1645877); also: nearly all actives have a fitted effect of over 70% in size; also: potency is read from the fitted curve at half-maximal effect
[5] = Primary qHTS for inhibitors of nuclear receptor binding SET domain protein 2 (NSD2) in an isogenic RCH-ACV NSD2 p.E1099K mutant (9B) (AID 1645876); also: nearly all actives have a fitted effect of over 70% in size; also: potency is read from the fitted curve at half-maximal effect
[6] = target: Catechol O-methyltransferase (Homo sapiens) (UniProt P21964); assay: Confirmatory Screen for Target Class Profiling of Small Molecule Inhibitors of Methyltransferases (AID 1745852); conditions: MTase-Glo luminescence, SAH detection, recombinant enzyme; measured here: COMT max response; stronger effect = lower value
Catechol O-methyltransferase (Homo sapiens), sequence (P21964 whole entry, looked up): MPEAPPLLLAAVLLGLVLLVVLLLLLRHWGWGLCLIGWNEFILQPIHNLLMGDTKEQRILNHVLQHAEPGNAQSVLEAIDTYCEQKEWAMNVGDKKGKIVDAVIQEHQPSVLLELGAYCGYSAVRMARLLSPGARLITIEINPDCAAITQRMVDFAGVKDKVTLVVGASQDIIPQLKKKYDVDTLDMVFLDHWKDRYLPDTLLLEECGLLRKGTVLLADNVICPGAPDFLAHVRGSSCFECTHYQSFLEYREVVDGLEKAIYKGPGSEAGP

CC(Cc1cc2c(c(C(N)=O)c1)N(CCCO)CC2)NCCOc1ccccc1OCC(F)(F)F (stereo not drawn)
Potency [1]: inactive | Potency [2]: 7.56 µM (active) | Potency [3]: inactive | Potency [4]: inactive

COc1cc(O)c([C@@H](CC(=O)N2CC(C)CC(C)C2)c2ccc3c(c2)OCO3)c(OC)c1 (stereo partly drawn)
Potency [1]: inactive | Potency [2]: 19 µM (active) | Potency [3]: 1.34 µM (active) | Potency [4]: inactive

CN(CCc1ccc(Nc2ncc(-c3cccnc3)s2)cc1)Cc1ccccc1
Potency [1]: inactive | Potency [2]: 1.2 µM (active) | Potency [3]: 12 µM (active) | Potency [5]: 8.17 µM (active) | Potency [4]: 9.16 µM (active) | activity [6]: -0.695%

O=C(Nc1ccc(-c2ccncc2)cc1)N[C@H](CO)c1ccccc1
Potency [1]: inactive | Potency [2]: 10.7 µM (active) | Potency [3]: 10.7 µM (active) | Potency [4]: 23 µM (active)

Cc1c[nH]c2nccc(Oc3c(F)cc(Nc4cc(Cl)nc(N)n4)cc3F)c12
Potency [1]: inactive | Potency [2]: 6.74 µM (active) | Potency [3]: 15.1 µM (active) | Potency [5]: 0.728 µM (active) | Potency [4]: 0.731 µM (active) | activity [6]: -14.6%

COc1ccc(-c2ccc(-c3cn(C(=O)N4CCCCC4c4ccccc4)nn3)cc2)cc1 (stereo not drawn)
Potency [1]: inactive | Potency [2]: inactive | Potency [3]: 2.13 µM (active) | Potency [5]: inactive | Potency [4]: inactive

CC(=O)N1CCN(C(=O)Cc2ccc(Nc3ncc(F)c(Nc4ccc(C(=O)Nc5ccccc5Cl)cc4)n3)cc2)CC1
Potency [1]: inactive | Potency [2]: inactive | Potency [3]: 0.477 µM (active) | Potency [5]: 1.63 µM (active) | Potency [4]: 2.05 µM (active)

CCOCCn1nc(CC)c2nc(N3CCC(C(=O)O)CC3)nc(Nc3cc(C)ccn3)c21
Potency [1]: inactive | Potency [2]: inactive | Potency [5]: inactive | Potency [4]: inactive

Cc1cnc(NC(=O)Nc2cc(Br)c(C)cc2OCC2CNCCO2)cn1 (stereo not drawn)
Potency [1]: inactive | Potency [2]: 12 µM (active) | Potency [5]: 0.649 µM (active) | Potency [4]: 0.578 µM (active)

CC(C)[C@@](C)(O)[C@@H]1CN(c2nc(-c3[nH]nc4ncccc34)c(F)cc2Cl)CCN1
Potency [1]: inactive | Potency [2]: 0.849 µM (active) | Potency [5]: 6.49 µM (active) | Potency [4]: 4.59 µM (active) | activity [6]: -69%

CN(C)c1nc(NC2CCC(NC(=O)c3ccc(F)c(F)c3)CC2)nc2ccccc12 (stereo not drawn)
Potency [1]: inactive | Potency [2]: 5.35 µM (active) | Potency [5]: 6.49 µM (active) | Potency [4]: 6.49 µM (active) | activity [6]: -11.9%

Cc1ccc(Cc2c(C)nc3nc(SCC(=O)NCCN4CCNCC4)nn3c2C)cc1
Potency [1]: inactive | Potency [2]: inactive | Potency [5]: inactive | Potency [4]: inactive

Cc1[nH]c2ccccc2c1CCNC(=O)c1ccccc1F
Potency [1]: inactive | Potency [2]: 21.3 µM (active) | Potency [5]: inactive | Potency [4]: inactive

Cn1nnc(-c2ccc(-c3ccc(N4C[C@H](CO)OC4=O)cc3F)cn2)n1
Potency [1]: inactive | Potency [2]: inactive | Potency [5]: inactive | Potency [4]: inactive

CC(=O)SCC(=O)c1ccc(NS(=O)(=O)c2ccc(OCCCN(C)C)cc2)nc1
Potency [1]: inactive | Potency [2]: inactive | Potency [5]: 1.29 µM (active) | Potency [4]: 1.15 µM (active)

C=CC(=O)Nc1cccc(Nc2nc(Nc3ccc(N4CCN(C(C)=O)CC4)cc3OC)ncc2C(F)(F)F)c1
Potency [1]: inactive | Potency [2]: inactive | Potency [5]: 3.65 µM (active) and 4.17 µM (active) | Potency [4]: 2.9 µM (active)

Cc1cc(C(=O)N2Cc3cnn(C)c3Nc3ccccc32)ccc1CNC(=O)N1CCC[C@H]1C(=S)N1CCCN(C)CC1
Potency [1]: inactive | Potency [2]: inactive | Potency [5]: inactive | Potency [4]: inactive

Nc1nc(Nc2ccc(S(N)(=O)=O)cc2)n(C(=S)Nc2c(F)cccc2F)n1
Potency [1]: inactive | Potency [2]: 10.7 µM (active) | Potency [5]: inactive | Potency [4]: inactive

O=C(O)Cc1ccc2oc(-c3ccc(NC(=O)/C=C/c4ccc(Br)cc4)c(F)c3)nc2c1
Potency [1]: inactive | Potency [2]: inactive | Potency [5]: inactive | Potency [4]: inactive

CC1(C)CCC(C)(C)c2cc(C3(c4ccc(C(=O)O)cc4)OCCO3)ccc21
Potency [1]: inactive | Potency [2]: inactive | Potency [5]: inactive | Potency [4]: inactive

N#Cc1ccc2[nH]cc(CCCCN3CCN(c4ccc5oc(C(N)=O)cc5c4)CC3)c2c1
Potency [1]: inactive | Potency [2]: 4.77 µM (active) | Potency [5]: 14.5 µM (active) | Potency [4]: 16.3 µM (active) | activity [6]: -8.1%

O=C(c1cn(Cc2cncn2Cc2ccc(Br)cc2)cc1-c1cccc2ccccc12)N1CCOCC1
Potency [1]: inactive | Potency [2]: 10.7 µM (active) | Potency [5]: 1.83 µM (active) | Potency [4]: 1.15 µM (active)

CCCN1CCC(c2cccc(S(C)(=O)=O)c2)CC1
Potency [1]: inactive | Potency [2]: 8.49 µM (active) | Potency [5]: inactive | Potency [4]: inactive

c1ccc(-c2csc(N3CCOCC3)n2)cc1
Potency [1]: inactive | Potency [2]: inactive | Potency [5]: inactive | Potency [4]: inactive

CN(C)CC1CCOC1(c1ccccc1)c1ccccc1 (stereo not drawn)
Potency [1]: inactive | Potency [2]: 2.24 µM (active) | Potency [5]: inactive | Potency [4]: inactive

CC(C)(C)OC(=O)N1CCC(OCc2nc(-c3ccncc3)no2)CC1
Potency [1]: inactive | Potency [2]: inactive | Potency [5]: inactive | Potency [4]: inactive
